The values below come from PubChem BioAssay AID1851 (National Center for Advancing Translational Sciences (NCATS), 2009).

By AC50 is commonly meant the concentration giving half of the maximal activity seen.

The whole screen tested about 16,000 compounds, of which about 5,800 (36%) were called active. About 23% were inconclusive and are not listed. The call rests on the fitted dose curve; in most records, active means well fitted curve in the direction sought with a large enough effect; inconclusive means small, poorly fitted or top-dose-only effect, or effect the other way; inactive means no such curve, though single readings can be large or run the other way. The list shows a part of the results.
On the % scale 0 is the no-effect control and ±100 the full control effect.

Chain of Cytochrome P450 2C19 (Homo sapiens) (P33261 whole entry, looked up): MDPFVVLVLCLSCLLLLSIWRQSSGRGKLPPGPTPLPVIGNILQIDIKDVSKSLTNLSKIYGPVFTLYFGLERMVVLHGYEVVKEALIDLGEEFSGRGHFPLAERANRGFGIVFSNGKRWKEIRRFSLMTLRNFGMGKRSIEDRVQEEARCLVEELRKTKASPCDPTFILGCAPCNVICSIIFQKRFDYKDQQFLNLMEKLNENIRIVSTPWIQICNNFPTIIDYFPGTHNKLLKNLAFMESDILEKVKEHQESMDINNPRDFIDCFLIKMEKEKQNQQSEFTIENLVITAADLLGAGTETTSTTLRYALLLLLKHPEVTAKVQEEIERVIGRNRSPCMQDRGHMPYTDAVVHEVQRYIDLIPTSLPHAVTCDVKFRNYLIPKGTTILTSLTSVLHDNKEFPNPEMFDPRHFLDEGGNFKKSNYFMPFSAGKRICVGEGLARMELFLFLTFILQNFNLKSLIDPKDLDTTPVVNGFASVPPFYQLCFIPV

This test concerns the target Cytochrome P450 2C19 (Homo sapiens) (UniProt P33261). Put plainly: Cytochrome panel assay with activity outcomes. As to conditions: recombinant CYP, pro-luciferin dealkylation, luminescence, p450-cyp2c19; series mostly up to 57.1 µM; activity, negative = inhibition: at the top concentration.
`CN1C(=O)C[C@H](c2ccccc2)C1=O`: the activity, negative = inhibition was -32.1% [at 25.6 µM] (inactive). Same read-out and setting: in the case of `CC1(C)CCC(NC(=O)[C@H](N)CCC(=O)O)CC1` it was 12.9% (inactive). Take `C[C@@H](C(=O)Nc1ccc2ccccc2c1)[C@@H]1C[C@@]1(C)[C@@H](NC(=O)OCc1ccccc1)c1ccccc1`: the AC50 was 3.16 µM (active). In the case of `Cc1ccc(S(=O)(=O)Nc2cc(=O)[nH]c3c2CCC3)cc1`, the AC50 is 0.631 µM (active). On to `O=C(NCc1cccnc1)C1COc2ccccc2O1` (configuration not stated), for which the AC50 is 8.91 µM (active). Same read-out and setting: for `COc1ccc2[nH]cc(CCNc3ccnc(-c4ccc(N(C)C)cc4)n3)c2c1` the value was 6.31 µM (active). Same read-out and setting: for `Cc1cccc(NC(=O)CCCN2C(=O)c3cccc4cccc(c34)C2=O)c1` the value was 14.1 µM (active); for `COc1cc(/C=N/NC(=O)c2cccs2)ccc1OCc1ccccc1`, 1.41 µM (active); for `Cc1ccc(-c2ccc(=O)n(CC(=O)NCc3ccco3)n2)cc1`, 7.94 µM (active). On to `CC[C@H]1CN(C)[C@H]2Cc3c([nH]c4ccccc34)C(=O)C[C@H]1[C@H]2C(=O)OC`, for which the activity, negative = inhibition was 22.2% [at 11.4 µM] (inactive).

Regarding `C=CCN(CC=C)C(=S)Nc1ccccc1`, the “activity, negative = inhibition” value was -48.7% (inactive). In the case of `O=C(CCOc1ccccc1)Nc1ccccc1`, the AC50 was 3.55 µM (active).

Take `CC(C)(C)NCC[C@@H](O)c1cc(C(F)(F)F)nc2c(C(F)(F)F)cccc12`: the activity, negative = inhibition was -11% [at 11.4 µM] (inactive). `CCOC(=O)N1CCN(c2nc(-c3ccco3)cc(C(F)(F)F)n2)CC1`: the AC50 was 4.47 µM (active). On to `O=S(=O)(c1cccc2nsnc12)N1CCCC1`, for which the AC50 is 0.891 µM (active).

As for `Cc1ccsc1/C=N/Nc1nc(Cl)c(Cl)cc1Cl`, the AC50 was 7.94 µM (active).

Regarding `O=C(Nc1cccc2ncccc12)c1ccc(-c2ccc(Br)cc2)o1`, the AC50 was 4.47 µM (active).

On to `CO[C@H]1C[C@@H]2C[C@H](O)C[C@@H](CC(=O)O[C@@H](/C=C\CC(C)C)C[C@@H]3CC[C@H](C)[C@@H](C1)O3)O2`, for which the activity, negative = inhibition was 2.79% [at 11.4 µM] (inactive). With `O=C1CCCC=C1[C@@H](O)COCc1ccccc1`, the activity, negative = inhibition is -32.2% [at 11.4 µM] (inactive). On to `CC(=O)NCCNc1ccnc(-c2ccccc2C(F)(F)F)n1`, for which the “activity, negative = inhibition” value is -32.5% (inactive). For the molecule `Nc1ncnc2c1ncn2C1CCCC1`, the “activity, negative = inhibition” value was 4.13% (inactive).

Consider `CN(C)Cc1ccccc1-c1nc(N(C)Cc2ccco2)c2ccccc2n1`, for which the “activity, negative = inhibition” value is -26.2% (inactive). Regarding `COc1ccc(OC)c(-c2cc(C(=O)O)c3cc4ccccc4cc3n2)c1`, the activity, negative = inhibition was 2.46% [at 11.4 µM] (inactive). Turning to `Cc1ccc(S(=O)(=O)N[C@H]2COC(=O)[C@@H](Cc3ccccc3)NC(=O)[C@@H](C)COC(=O)C/C=C\[C@@H]2C)cc1`, the activity, negative = inhibition was 32% [at 11.4 µM] (inactive). As to `CCOC(=O)C1=C(C)C(c2ccccc2OC)NC(=S)N1` (configuration not stated), the AC50 is 5.62 µM (active). For the molecule `CCCCc1ccc(NC(=S)NCc2cccs2)cc1`, the AC50 is 3.55 µM (active). With `C(/C=C\c1ccccc1)=Nc1ccc2c(c1)Cc1ccccc1-2`, the AC50 is 3.98 µM (active). Regarding `O=C(O)CC/C=C\C[C@@H]1CO[C@H](c2ccccc2Cl)O[C@@H]1c1ccccc1O`, the “activity, negative = inhibition” value was -44.4% (inactive). In the case of `COc1ccc(-n2nc3cc(C)c(NC(=S)NC(=O)c4ccccc4C)cc3n2)cc1`, the “activity, negative = inhibition” value was -29.5% (inactive).

On to `CC(C)(Oc1ccc(Cl)cc1)C(=O)Nc1ccncc1`, for which the AC50 was 0.0562 µM (active). With `COc1ccc(/C=C(/C#N)C(=O)NC2CCCCC2)cc1Br`, the “activity, negative = inhibition” value is -19.4% (inactive). Still for that read-out and setting: for `COc1ccc(-n2c(=O)c(-c3ccc(F)c(F)c3)nc3cncnc32)cc1` the value was -25.4% (inactive). As for `COc1ccc(C(=O)N/N=C2/C(=O)c3c(C)cc(C)cc3CC2(C)C)cc1`, the AC50 is 3.98 µM (active). As for `CC(C)SC(=N)N`, the “activity, negative = inhibition” value is 13.8% (inactive). Same read-out and setting: in the case of `C[C@@H](N=C(N)N)C(=O)O` it was 36.5% [at 11.4 µM] (inactive). Regarding `Cc1ccc(C(=O)COC(=O)CNC(=O)Cc2ccccc2)cc1[N+](=O)[O-]`, the “activity, negative = inhibition” value is -20.8% (inactive). On to `CCN1C(=O)[C@H]2[C@H]3[C@H](O)[C@H](O)C/C(=N/OCC(C)C)[C@@H]3CC[C@@H]2C1=O`, for which the “activity, negative = inhibition” value was -7.39% [at 11.4 µM] (inactive). For the molecule `COC(=O)C1CCC(C)(C(=O)Nc2ccccc2)C1(C)C` (configuration not stated), the concentration at half-maximal activity (AC50) is 3.55 µM (active). Consider `O=[N+]([O-])c1ccc(NN=C2c3ccccc3Cc3ccccc32)c([N+](=O)[O-])c1`, for which the activity, negative = inhibition was -15.8% [at 11.4 µM] (inactive).

As for `COc1ccc(-c2cc(C(F)(F)F)n3nc(C(=O)N4CCCCC4)cc3n2)cc1`, the AC50 was 14.1 µM (active). Consider `Cc1cnc(CNc2ccnc(-c3ccccc3C(F)(F)F)n2)cn1`, for which the “activity, negative = inhibition” value is -11.7% (inactive). On to `Cc1cc(NC(=O)Nc2ccc3c(ccn3C)c2)sn1`, for which the AC50 is 3.16 µM (active).

For the molecule `CS(=O)(=O)N(Cc1cc2ccccc2[nH]c1=O)C1CCCCC1`, the AC50 is 15.8 µM (active). Regarding `CN(C(=O)C(Cl)Cl)c1ccc(OC(=O)c2ccco2)cc1`, the activity, negative = inhibition is -12.6% [at 25.6 µM] (inactive). For `CCCC1(C)Nc2ccccc2-c2nc3ccccc3n21` (configuration not stated), the concentration at half-maximal activity (AC50) was 1.41 µM (active). For the molecule `O=C1C2=CC[C@@H]3C(=O)N(c4ccc(F)cc4F)C(=O)[C@H]3[C@H]2[C@H](O)[C@H]2O[C@H]12`, the activity, negative = inhibition was -24% [at 11.4 µM] (inactive).

In the case of `O=C1c2ccccc2S(=O)(=O)N1CCCCN1CCN(c2ncccn2)CC1`, the AC50 was 0.631 µM (active).
